{"source": "PubChem BioAssay (NCI)", "note": "The panel holds about 83,000 compounds, 20% with a hit somewhere; the sample as a whole holds those more often.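 Growth was measured after 48 h exposure to one concentration of compound in 96-well plates. Values under 10 count as active.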 Values without a mark were called inactive. Activity calls are given as the source filed them."}
{"system": "HL-60(TB) leukemia", "test": "NCI-60 one-dose screen, 48 h (100 = growth as untreated, 0 = no growth, -100 = all killed)", "settings": "10 µM unless noted"}
{"smiles": "Cc1cc(C)c2nc(Nc3nc(C)c(C)c(=O)[nH]3)nc(C)c2c1", "growth": "-10.2% (active)"}
{"smiles": "COC(=O)C1=C(C)NC(C)=C(C(=O)OCC(C)C)C1c1ccccc1[N+](=O)[O-]", "note": "(stereo not given)", "growth": "28.9%"}
{"smiles": "OC1CCCN(Cc2ccccc2)C1", "note": "(stereo not given)", "growth": "114%"}
{"smiles": "Cc1cc(=O)[nH]c(N/N=C/c2ccccc2O)n1", "growth": "71.3%"}
{"smiles": "C=CCCCC(=O)CCC(=O)OCC1O[C@@H](O[C@@H]2C(O)[C@@H](OC(C)=O)C(C)O[C@H]2O[C@H](CC=C)CCCCC)C(O)[C@@H](OC(=O)/C(C)=C/C)[C@@H]1OC(=O)/C=C/c1ccccc1", "note": "(stereo not given in full)", "growth": "8.45% (active)"}
{"smiles": "CCOC(=O)COc1ccc2c(c1)O/C(=C\\c1ccc(O)cc1)C2=O", "growth": "112%"}
{"smiles": "COc1ccc(C2CC(c3cccc(Nc4ccncc4)c3)=NN2c2ccccc2)cc1", "note": "(stereo not given)", "growth": "-32.8% (active)"}
{"smiles": "O=C(CCN1CCCC1)Nc1ccc2c(NCc3ccccc3)c3ccccc3nc2c1", "growth": "-40.8% (active)"}
{"smiles": "CCOC(=O)c1c(C)[nH]c2ccc(O)cc12", "growth": "95.7%"}
{"smiles": "COc1cc(C2C(C(=O)OCc3ccccc3)=C(C)NC(C)=C2C(=O)OCc2ccccc2)cc(OC)c1OC", "growth": "5.01% (active)"}
{"smiles": "O=C(Nc1cccc(Cl)c1)Oc1c(Br)c(Br)c(Br)c(Br)c1Br", "growth": "88.4%"}
{"smiles": "Cc1cc(C)c(-c2c(O)c(Br)c(-c3c(C)cc(C)c(Br)c3C)c(O)c2Br)c(C)c1Br", "growth": "27.3%"}
{"smiles": "Cc1nccc2c3ccc(OCc4cn(-c5ccc(Br)cc5)nn4)cc3n(CCCc3ccccc3)c12", "growth": "46.1%"}
{"smiles": "O=C(Cc1ccc(/C=C/C(=O)c2ncc[nH]2)cc1)Nc1ccc(Cl)cc1", "growth": "-14.5% (active)"}
{"smiles": "Cc1ccc2nc3c(cc2c1)CSc1nnc(-c2ccc[nH]c2=S)n1N3", "growth": "102%"}
{"smiles": "Cc1ccc(C2CC3c4ccccc4C2C2CCCCN32)cc1", "note": "(stereo not given)", "growth": "52.8%"}
{"smiles": "Cc1cc(N2CCN(C)CC2)nc(NCc2cc(Nc3ccnc4cc(Cl)ccc34)ccc2F)n1", "growth": "-53.5% (active)"}
{"smiles": "Cn1cc(-c2nnc(-c3cn(C)c4ncc(Br)cc34)s2)c2cc(Br)ccc21", "growth": "106%"}
{"smiles": "CCCS(=O)(=O)Nc1ccc(F)c(C(=O)c2c[nH]c3ncc(-c4ccc(Cl)cc4)cc23)c1F", "growth": "30.7%"}
{"smiles": "c1ccc2c(-c3cnn4cc(-c5ccc(N6CCNCC6)cc5)cnc34)ccnc2c1", "growth": "-55.7% (active)"}
{"smiles": "N=C(N)SCc1c2ccccc2c(CSC(=N)N)c2ccccc12", "growth": "20.8%"}
{"smiles": "CCCCNc1nnc(-c2cc(-c3cc4ccccc4o3)nn2-c2ccccc2)o1", "growth": "86.5%"}
{"smiles": "CN(C)C(=O)c1cc2cnc(Nc3ccc(-c4csc5c(=O)cc(N6CCOCC6)oc45)cc3)nc2n1C1CCCC1", "growth": "-46.7% (active)"}
{"smiles": "Cc1nc(N=C(N)N)nc2ccc3ccccc3c12", "growth": "22.6%"}
{"smiles": "CC(=O)Nc1ccc(-c2cc3c(NCc4ccc(F)cc4)ncnc3s2)cc1", "growth": "89.1%"}
{"smiles": "Cc1nonc1-c1ccc2c(c1)OCO2", "growth": "86.9%"}
{"smiles": "c1ccc2cc(Cn3c[n+](Cc4ccc5ccccc5c4)c4ccccc43)ccc2c1", "growth": "-66.3% (active)"}
{"smiles": "Cc1ccc(S(=O)(=O)N2CCc3ccc(O)c4c3C2Cc2ccc3c(c2-4)OCO3)cc1", "note": "(stereo not given)", "growth": "-8.02% (active)"}
{"smiles": "NNC(=O)NO", "growth": "94.4%"}
{"smiles": "O=C1N=C(c2c(-c3[nH]c(=O)c4ccc(Br)cc4c3O)c(O)c3ccccc3c2O)C(=O)c2cc(Br)ccc21", "growth": "45.6%"}
{"smiles": "c1ccc(Cn2cnc3ccc(-c4nc(-c5ccc6c(c5)ncn6C5CCCCC5)cn5ccnc45)cc32)cc1", "growth": "-20.8% (active)"}
{"smiles": "COCCOCCOCc1n(Cc2ccc3ccccc3n2)c2ccccc2[n+]1Cc1ccc2ccccc2n1", "growth": "-42.9% (active)"}
{"smiles": "NS(=O)(=O)c1ccc(CCN2C(=O)C3C(C2=O)C2(Cl)C(Cl)=C(Cl)C3(Cl)C2(Cl)Cl)cc1", "note": "(stereo not given)", "growth": "78.4%"}
{"smiles": "CCNCCNc1cc(-c2ccc(C#N)cc2)c(C#N)c2nc3ccccc3n12", "growth": "-45.4% (active)"}
{"smiles": "CSc1nc2c(c(=O)[nH]1)C(c1ccc(C)cc1)C=C(C(=O)O)N2", "note": "(stereo not given)", "growth": "114%"}
{"smiles": "CNC(=O)c1cc(Oc2ccc(NC(=O)Nc3ccc(Cl)c(SC)c3)c(F)c2)ccn1", "growth": "45.5%"}
{"smiles": "N#Cc1c(NC(=O)NCc2ccccc2)sc2c1CCCC2", "growth": "-4.95% (active)"}
{"smiles": "Cc1cc(C(=O)Nc2cc(Nc3ncccc3-c3ncnc4nc[nH]c34)ccc2F)cc(C(F)(F)F)c1", "growth": "25.1%"}
{"smiles": "CCC(C)CC(CC)NCCN1CCN(C(CC)CC(C)CC)C1=S", "note": "(stereo not given)", "growth": "39.8%"}
{"smiles": "OCCN1CCN(CC/C=C2/c3ccccc3Sc3ccc(C(F)(F)F)cc32)CC1", "growth": "73.1%"}
